Reference: a collection of fitness landscapes (doi:10.1016/j.celrep.2020.107928)
Whole data set: some 81,000 sequences, median “one-hybrid fitness for binding NBS DNA” near -0.1, cut for the highest 2% near 0.36. What follows is part of a selection rich in the highest values, with near analogues and random picks from the rest.

B1: Caulobacter ParB omega fusion; a variant is named by its letters at X, in order, B8GW30 (parent)
chain: MESVVVGEPGMSEGRRGLGRGLSALLGEVDAAPAQAPGEQLGGSREAPIEILQRNPDQPRRTFREEDLEDLSNSIREKGVLQPILVRPSPDTAGEYQIVAGERAWRAAQRAGLKTVPIMVRELDDLAVLEIGIIENVQRADLNVLEEALSYKVLMEKFERTQENIAQTIGKSXSHVANXMRLLXLPDEVQSYLVSGELTAXHARAIAAAADPVALAKQIIEGGLSVRETEALARKAPNLSAGKSKGGRPPRVKDTDTQALESDLSSVLGLDVSIDHRGSTGTLTITYATLEQLDDLCNRLTRGI

Variants of: B1
Assay: one-hybrid fitness for binding NBS DNA (the Noc-binding site; scaled: cognate 1, non-cognate 0); higher = stronger binding
Conditions: with NBS DNA site
Outline: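 On M9-minus-histidine containing 0.1 mM IPTG and 5 mM 3-AT, E. coli USO cells with a HIS3 reporter, site 19 bp from the promoter, grew 48 hours at 37°C to select Caulobacter ParB libraries randomised at four specificity codons. Plasmids from before and after were Illumina-sequenced, with three replicate libraries pooled and variants under 10 reads left out. Fitness is the log change in variant-to-wild-type read ratio, rescaled against cognate and non-cognate.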

Row | Variant | one-hybrid fitness for binding NBS DNA
1 | RNCT | ≤ 0.2
2 | SKAC | ≤ 0.2
3 | MVPR | ≤ 0.2
4 | EELK | ≤ 0.2
5 | TSEY | ≤ 0.2
6 | HMMA | ≤ 0.2
7 | CPSC | ≤ 0.2
8 | TSCN | ≤ 0.2
9 | GRQR | ≤ 0.2
10 | QLKY | 0.46
11 | QLVY | ≤ 0.2
12 | QLHY | ≤ 0.2
13 | KCDL | ≤ 0.2
14 | SRHH | ≤ 0.2
15 | QQKA | 0.628
16 | QQIA | ≤ 0.2
17 | QQAA | 0.347
18 | QQNA | 0.421
19 | QQDA | 0.25
20 | QQLA | 0.294
21 | QQPA | ≤ 0.2
22 | QQVA | 0.271
23 | QQSA | 0.37
24 | QQQA | 0.357

Row | Variant | one-hybrid fitness for binding NBS DNA
25 | QQHA | 0.384
26 | PRNE | ≤ 0.2
27 | MSCY | ≤ 0.2
28 | IKIS | ≤ 0.2
29 | QDWF | ≤ 0.2
30 | TRTG | ≤ 0.2
31 | QQRA | 0.606
32 | QQFA | 0.201
33 | QQCA | 0.291
34 | QQYA | 0.303
35 | QQGA | 0.388
36 | QQWA | 0.212
37 | RPVR | 0.204
38 | RKVR | 0.478
39 | RKKF | ≤ 0.2
40 | RCVR | 0.349
41 | RKKM | 0.269
42 | RKKR | 0.768
43 | TEPD | ≤ 0.2
44 | QDCL | ≤ 0.2
45 | PRVR | ≤ 0.2
46 | HRYR | ≤ 0.2
47 | PCKR | 0.205
48 | YCKR | ≤ 0.2

Row | Variant | one-hybrid fitness for binding NBS DNA
49 | TRKP | ≤ 0.2
50 | TRVS | ≤ 0.2
51 | HRKR | 0.395
52 | HRVR | ≤ 0.2
53 | PRKR | 0.4
54 | YRVR | ≤ 0.2
55 | YRKR | 0.377
56 | TRKS | 0.437
57 | GNLD | ≤ 0.2
58 | ICLR | ≤ 0.2
59 | DVLD | ≤ 0.2
60 | AEAG | ≤ 0.2
61 | IGGG | ≤ 0.2
62 | AHLT | ≤ 0.2
63 | ARVR | ≤ 0.2
64 | TRKN | 0.212
65 | TRVR | 0.215
66 | ARYR | ≤ 0.2
67 | ARKR | 0.364
68 | TRKR | 0.799
69 | KFSD | ≤ 0.2
70 | ETGL | ≤ 0.2
71 | QSPR | 0.27
72 | QTID | ≤ 0.2

Row | Variant | one-hybrid fitness for binding NBS DNA
73 | QCPR | 0.37
74 | QTIN | ≤ 0.2
75 | QTPN | ≤ 0.2
76 | QTPD | ≤ 0.2
77 | QTIR | 0.499
78 | QPPR | ≤ 0.2
79 | QTPR | 0.42
80 | FWRC | ≤ 0.2
81 | SYKP | ≤ 0.2
82 | HILC | ≤ 0.2
83 | CLQI | ≤ 0.2
84 | NVRS | ≤ 0.2
85 | IVEG | ≤ 0.2
86 | QCGG | ≤ 0.2
87 | QSRG | 0.319
88 | QRQG | 0.366
89 | QRFG | 0.249
90 | QPRG | ≤ 0.2
91 | QRGG | 0.367
92 | QCAG | ≤ 0.2
93 | QSQG | ≤ 0.2
94 | QCRG | 0.451
95 | QCQG | ≤ 0.2
96 | QRAG | 0.37

Row | Variant | one-hybrid fitness for binding NBS DNA
97 | QPGG | ≤ 0.2
98 | PYIE | ≤ 0.2
99 | ACCM | ≤ 0.2
100 | VPMR | ≤ 0.2
101 | STTV | ≤ 0.2
102 | THKV | ≤ 0.2
103 | IMSF | ≤ 0.2
104 | GCVM | ≤ 0.2
105 | QMRG | 0.391
106 | QRIG | ≤ 0.2
107 | QMYG | ≤ 0.2
108 | QTDG | ≤ 0.2
109 | QTRG | 0.496
110 | QTYG | ≤ 0.2
111 | QRRG | 0.483
112 | QMDG | ≤ 0.2
113 | QCNG | ≤ 0.2
114 | QRNG | 0.381
115 | QRYG | 0.312
116 | QRDG | ≤ 0.2
117 | AHGY | ≤ 0.2
118 | VSQE | ≤ 0.2
119 | EAKN | ≤ 0.2
120 | LLTW | ≤ 0.2

Row | Variant | one-hybrid fitness for binding NBS DNA
121 | AKGR | ≤ 0.2
122 | QLFF | ≤ 0.2
123 | YHKT | ≤ 0.2
124 | GRAV | ≤ 0.2
125 | LTWN | ≤ 0.2
126 | RRFM | 0.266
127 | RRAH | 0.406
128 | RRAN | 0.282
129 | RCFS | 0.411
130 | RSFS | 0.252
131 | RRFH | 0.389
132 | RRFN | 0.23
133 | RPFS | ≤ 0.2
134 | RRFP | ≤ 0.2
135 | RRFS | 0.666
136 | RRAD | ≤ 0.2
137 | RRFD | ≤ 0.2
138 | LARA | ≤ 0.2
139 | ELER | ≤ 0.2
140 | PWIR | ≤ 0.2
141 | MRID | ≤ 0.2
142 | CPAI | ≤ 0.2
143 | RRAK | 0.254
144 | RRAS | 0.655

Row | Variant | one-hybrid fitness for binding NBS DNA
145 | RRAP | ≤ 0.2
146 | RIQR | 0.38
147 | RISD | ≤ 0.2
148 | RISN | ≤ 0.2
149 | RIHH | ≤ 0.2
150 | RISR | 0.386
151 | RIPR | ≤ 0.2
152 | RIYR | 0.377
153 | RIHR | 0.477
154 | RILR | 0.27
155 | RIQD | ≤ 0.2
156 | RIHP | ≤ 0.2
157 | RIQH | ≤ 0.2
158 | PALM | ≤ 0.2
159 | HPME | ≤ 0.2
160 | PIEV | ≤ 0.2
161 | KSHW | ≤ 0.2
162 | VSAN | ≤ 0.2
163 | EYDR | ≤ 0.2
164 | AMER | ≤ 0.2
165 | ITVP | ≤ 0.2
166 | GPTF | ≤ 0.2
167 | TCYM | ≤ 0.2
168 | RGSS | ≤ 0.2

Row | Variant | one-hybrid fitness for binding NBS DNA
169 | WTNW | ≤ 0.2
170 | HPYT | ≤ 0.2
171 | GAIA | ≤ 0.2
172 | RIGD | ≤ 0.2
173 | RIWR | 0.367
174 | RIIR | ≤ 0.2
175 | RIGH | ≤ 0.2
176 | RIWN | ≤ 0.2
177 | RIRH | 0.333
178 | RIGR | 0.441
179 | RIRR | 0.638
180 | RIWM | ≤ 0.2
181 | ISCL | ≤ 0.2
182 | YPMG | ≤ 0.2
183 | GWYC | ≤ 0.2
184 | RPAE | ≤ 0.2
185 | HFNL | ≤ 0.2
186 | RVAR | 0.396
187 | RVQR | 0.415
188 | RVAH | ≤ 0.2
189 | RVWR | 0.248
190 | RVYR | 0.359
191 | RVQH | ≤ 0.2
192 | RVRR | 0.626

Row | Variant | one-hybrid fitness for binding NBS DNA
193 | RVQS | 0.357
194 | RVFR | 0.34
195 | TANR | ≤ 0.2
196 | ERVW | ≤ 0.2
197 | TLWC | ≤ 0.2
198 | KAYA | ≤ 0.2
199 | QKKI | 0.337
200 | QKVH | ≤ 0.2
201 | QKVQ | 0.268
202 | QKKD | 0.211
203 | QKKS | 0.662
204 | QKHQ | ≤ 0.2
205 | QKKP | 0.26
206 | QKKQ | 0.384
207 | QKKH | 0.619
208 | QKKN | 0.42
209 | QKKG | 0.332
210 | QKKE | 0.283
211 | FAHG | ≤ 0.2
212 | SLHE | ≤ 0.2
213 | RHIK | ≤ 0.2
214 | GTLP | ≤ 0.2
215 | PPRN | ≤ 0.2
216 | SIAA | ≤ 0.2

Row | Variant | one-hybrid fitness for binding NBS DNA
217 | YQPS | ≤ 0.2
218 | KTAW | ≤ 0.2
219 | CMYT | ≤ 0.2
220 | DGST | ≤ 0.2
221 | AMAP | ≤ 0.2
222 | QKDS | 0.332
223 | QKYN | ≤ 0.2
224 | QKIS | 0.278
225 | QKQP | ≤ 0.2
226 | QKYS | 0.43
227 | QKRG | 0.335
228 | QKQS | 0.458
229 | QKQD | ≤ 0.2
230 | QKPS | ≤ 0.2
231 | QKRN | 0.37
232 | QKNP | ≤ 0.2
233 | QKNS | 0.539
234 | DCTY | ≤ 0.2
235 | IHHC | ≤ 0.2
236 | WGKE | ≤ 0.2
237 | WAWT | ≤ 0.2
238 | MWRS | ≤ 0.2
239 | MATS | ≤ 0.2
240 | CSVV | ≤ 0.2

Row | Variant | one-hybrid fitness for binding NBS DNA
241 | GFNG | ≤ 0.2
242 | GKLD | ≤ 0.2
243 | QKCS | 0.419
244 | QKHS | 0.494
245 | QKHD | ≤ 0.2
246 | GKLH | 0.366
247 | GKLS | ≤ 0.2
248 | QKCN | ≤ 0.2
249 | QKHH | 0.205
250 | QKAN | ≤ 0.2
251 | QKAP | ≤ 0.2
252 | QKCH | ≤ 0.2
253 | QKAS | 0.498
254 | SLNQ | ≤ 0.2
255 | VERV | ≤ 0.2
256 | NEQT | ≤ 0.2
257 | RMDV | ≤ 0.2
258 | RYAC | ≤ 0.2
259 | YPLD | ≤ 0.2
260 | IQMR | ≤ 0.2
261 | QKRD | 0.268
262 | QKSP | ≤ 0.2
263 | GWLI | 0.404
264 | QKRH | 0.579

Row | Variant | one-hybrid fitness for binding NBS DNA
265 | QKSH | 0.241
266 | QKLH | 0.246
267 | QKSS | 0.449
268 | QKLS | 0.392
269 | QKRF | 0.258
270 | QKLD | ≤ 0.2
271 | GWLS | ≤ 0.2
272 | GWLP | ≤ 0.2
273 | YTAV | ≤ 0.2
274 | HGTI | ≤ 0.2
275 | VPLE | ≤ 0.2
276 | AYGD | ≤ 0.2
277 | RKKE | ≤ 0.2
278 | KHKY | ≤ 0.2
279 | QKRI | 0.301
280 | QKDH | 0.521
281 | QKGD | ≤ 0.2
282 | QKRP | 0.261
283 | QKGH | 0.228
284 | QKRS | 0.677
285 | QKGS | 0.465
286 | QKNH | 0.286
287 | QKDD | ≤ 0.2
288 | MPKT | ≤ 0.2

Row | Variant | one-hybrid fitness for binding NBS DNA
289 | RGWG | ≤ 0.2
290 | DTNG | ≤ 0.2
291 | IIGR | ≤ 0.2
292 | VAWT | ≤ 0.2
293 | RYRS | 0.572
294 | RYQH | ≤ 0.2
295 | RYSN | ≤ 0.2
296 | RYST | 0.452
297 | RYQS | 0.386
298 | RYSG | ≤ 0.2
299 | RYSC | ≤ 0.2
300 | RYRN | ≤ 0.2
301 | RYSS | 0.437
302 | RYQD | ≤ 0.2
303 | RYRD | ≤ 0.2
304 | RYSH | ≤ 0.2
305 | MMDT | ≤ 0.2
306 | HANR | ≤ 0.2
